Common to all, as to settings: mRNA level, 48 h; actives raise or lower the signal
Read-out in assay [1]: ABC Transporter (ABCB11), ABCB11 (gene 8647)
Description: LTEA_HepaRG_ABCB11: Life Technologies and Expression Analysis (LTEA) Assay for ABC Transporter (ABCB11) using HepaRG (AID 2283463). The gist of the method: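 ABCB11 transcript levels quantified by TaqMan qRT-PCR against three housekeeping genes after 48 h chemical exposure of HepaRG cultures. Concentrations up to 100 uM in half-log steps, 0.5% DMSO vehicle; both induction and suppression scored.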

Read-out in assay [2]: ABC Transporter (ABCC2), ABCC2 (gene 1244)
The experiment in a line: LTEA_HepaRG_ABCC2: Life Technologies and Expression Analysis (LTEA) Assay for ABC Transporter (ABCC2) using HepaRG (AID 2283464). The method in brief:
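Endpoint is ABCC2 transcript level from qRT-PCR, normalized to three housekeeping genes and fitted bidirectionally relative to DMSO. Human HepaRG cells received test chemical for 48 h at up to 100 uM (8 points, half-log steps, 0.5% DMSO), duplicate wells.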

Read-out in assay [3]: Broad substrate specificity ATP-binding cassette transporter ABCG2 (Homo sapiens) (UniProt Q9UNQ0)
Description: LTEA_HepaRG_ABCG2: Life Technologies and Expression Analysis (LTEA) Assay for ABC Transporter (ABCG2) using HepaRG (AID 2283465). The method in brief: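 ABCG2 transcript was quantified by TaqMan qRT-PCR against three housekeeping genes in HepaRG cells. Cells were treated in duplicate for 48 h across an 8-point half-log series up to 100 uM, with 0.5% DMSO vehicle. Gain or loss versus DMSO was fit.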

Read-out in assay [4]: ATP-citrate lyase (ACLY), ACLY (gene 47)
The experiment in a line: LTEA_HepaRG_ACLY: Life Technologies and Expression Analysis (LTEA) Assay for ATP-citrate lyase (ACLY) using HepaRG (AID 2283466). The gist of the method:
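ACLY mRNA quantified by qRT-PCR on Fluidigm arrays against three housekeeping genes, after 48 h chemical treatment of HepaRG cells (top concentration 100 uM, half-log steps, 0.5% DMSO vehicle). Up- or down-regulation fitted relative to DMSO.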

Read-out in assay [5]: Peroxisomal acyl-coenzyme A oxidase 1 (ACOX1) gene, ACOX1 (gene 51)
The experiment in a line: LTEA_HepaRG_ACOX1: Life Technologies and Expression Analysis (LTEA) Assay for Peroxisomal acyl-coenzyme A oxidase 1 (ACOX1) gene using HepaRG (AID 2283467). The gist of the method: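 ACOX1 transcript levels were quantified by TaqMan qRT-PCR against three housekeeping genes after 48 h chemical exposure of differentiated human HepaRG cells. Exposure used eight half-log steps topping at 100 uM, 0.5% DMSO vehicle, in duplicate. Bidirectional curve fits were made relative to DMSO.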

Read-out in assay [6]: Alkaline Phosphatase, Placental (ALPP) gene, ALPP (gene 250)
Description: LTEA_HepaRG_ALPP: Life Technologies and Expression Analysis (LTEA) Assay for Alkaline Phosphatase, Placental (ALPP) gene using HepaRG (AID 2283468).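 For AC50: differentiated human HepaRG liver cells in serum-free induction medium.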 The gist of the method:
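ALPP transcript level, measured by qRT-PCR and normalized to three housekeeping genes (ACTB, GAPDH, POLR2A), after 48 h dosing of differentiated HepaRG in serum-free induction medium. Top concentration 100 uM with half-log dilutions (8 points, 0.5% DMSO, duplicates); bidirectional fitting relative to DMSO.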

Read-out in assay [7]: Bcl-2 (BAX) gene, BAX (gene 581)
Description: LTEA_HepaRG_BAX: Life Technologies and Expression Analysis (LTEA) Assay for Bcl-2 (BAX) gene using HepaRG (AID 2283470). The gist of the method: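 Cells were thawed, plated for 48 h, moved to serum-free induction medium and dosed for 48 h (highest concentration 100 uM, half-log steps, 0.5% DMSO). Total RNA was then analysed for BAX expression by qRT-PCR.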

Read-out in assay [8]: adenosine kinase (ADK) gene, ADK (gene 132)
Description: LTEA_HepaRG_ADK: Life Technologies and Expression Analysis (LTEA) Assay for adenosine kinase (ADK) gene using HepaRG (AID 2283471). The gist of the method: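 Read-out is ADK transcript level measured by qRT-PCR and normalised to three housekeeping genes. Cells are human HepaRG, dosed for 48 h at up to 100 uM in 0.5% DMSO. Gain or loss of signal is fitted against DMSO controls.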

Read-out in assay [9]: Alpha-fetoprotein (AFP) gene, AFP (gene 174)
Description: LTEA_HepaRG_AFP: Life Technologies and Expression Analysis (LTEA) Assay for Alpha-fetoprotein (AFP) gene using HepaRG (AID 2283472). The gist of the method: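 Chemicals were tested on differentiated HepaRG cells for 48 hours at eight concentrations up to 100 uM, with 0.5% DMSO as vehicle. AFP expression was then quantified by qRT-PCR and analyzed for gain or loss relative to DMSO.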

Read-out in another assay: BCL2L11 (gene 10018)
Description: LTEA_HepaRG_BCL2L11: Life Technologies and Expression Analysis (LTEA) Assay for Bcl-2 (BCL2L11) gene using HepaRG (AID 2283473). The method in brief:
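BCL2L11 transcript levels are measured by Fluidigm qRT-PCR, normalized to three housekeeping genes. HepaRG cultures were plated 48 h, then treated 48 h with test chemical (top 100 uM, half-log, 0.5% DMSO vehicle); curves were fitted bidirectionally against DMSO.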

Read-out in assay [10]: Apolipoprotein A-V (APOA5) gene, APOA5 (gene 116519)
Description: LTEA_HepaRG_APOA5: Life Technologies and Expression Analysis (LTEA) Assay for Apolipoprotein A-V (APOA5) gene using HepaRG (AID 2283474). The method in brief: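 APOA5 transcript levels were quantified by qRT-PCR, normalized to three housekeeping genes, after 48 h chemical treatment of HepaRG cells (8 points, 100 uM maximum, half-log steps, 0.5% DMSO). Curves fitted in both directions against vehicle.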

Read-out in assay [11]: Apoptosis regulator Bcl-2 (Homo sapiens) (UniProt P10415)
Description: LTEA_HepaRG_BCL2: Life Technologies and Expression Analysis (LTEA) Assay for Bcl-2 gene using HepaRG (AID 2283475). The method in brief: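 Plated human HepaRG cells are exposed to test chemicals for 48 h across eight concentrations from 100 uM downward in half-log steps (0.5% DMSO). BCL2 expression is then measured by qRT-PCR with housekeeping normalisation and fitted bidirectionally against vehicle.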

Read-out in assay [12]: Bcl-2 (BID) gene, BID (gene 637)
The experiment in a line: LTEA_HepaRG_BID: Life Technologies and Expression Analysis (LTEA) Assay for Bcl-2 (BID) gene using HepaRG (AID 2283476). The gist of the method:
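Cells are plated, cultured 48 h, switched to serum-free induction medium, then dosed 48 h (100 uM top, half-log steps, 0.5% DMSO). RNA is isolated and BID expression read by qRT-PCR.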

Read-out in the next assay: Caspase-3 (Homo sapiens) (UniProt P42574)
The experiment in a line: LTEA_HepaRG_CASP3: Life Technologies and Expression Analysis (LTEA) Assay for cysteine-aspartic acid protease (CASP3) using HepaRG (AID 2283477). The method in brief: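 Expression of CASP3 was quantified by TaqMan qRT-PCR against three housekeeping genes (ACTB, GAPDH, POLR2A), bidirectionally versus 0.5% DMSO. HepaRG cultures received compounds in duplicate, top 100 uM with half-log steps, for 48 h in serum-free induction medium.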

Read-out in assay [13]: Cytochrome P450 (CYP24A1), CYP24A1 (gene 1591)
Description: LTEA_HepaRG_CYP24A1: Life Technologies and Expression Analysis (LTEA) Assay for Cytochrome P450 (CYP24A1) using HepaRG (AID 2283478). The method in brief:
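mRNA of CYP24A1 quantified by TaqMan qRT-PCR (ACTB/GAPDH/POLR2A normalization) after 48 h chemical exposure of HepaRG cells, top concentration 100 uM, half-log steps, 0.5% DMSO vehicle, duplicates. Curves fitted bidirectionally against DMSO baseline.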

Read-out in assay [14]: Cytochrome P450 (CYP1A2), CYP1A2 (gene 1544)
The experiment in a line: LTEA_HepaRG_CYP1A2: Life Technologies and Expression Analysis (LTEA) Assay for Cytochrome P450 (CYP1A2) using HepaRG (AID 2283479). The gist of the method: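 CYP1A2 transcript measured by TaqMan qRT-PCR against three housekeeping genes after 48-hour chemical exposure of HepaRG cells. Eight-point half-log series topping at 100 uM in 0.5% DMSO, duplicates; gain or loss fitted relative to vehicle.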

Read-out in assay [15]: cysteine-aspartic acid protease (CASP8), CASP8 (gene 841)
Description: LTEA_HepaRG_CASP8: Life Technologies and Expression Analysis (LTEA) Assay for cysteine-aspartic acid protease (CASP8) using HepaRG (AID 2283480). The method in brief: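 CASP8 transcript measured by TaqMan qRT-PCR with ACTB/GAPDH/POLR2A normalization, after 48 h chemical exposure of HepaRG cells in serum-free induction medium. Eight concentrations, top 100 uM, half-log steps, 0.5% DMSO vehicle; fits in both directions versus DMSO.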

Read-out in assay [16]: Cytochrome P450 (CYP2B6), CYP2B6 (gene 1555)
The experiment in a line: LTEA_HepaRG_CYP2B6: Life Technologies and Expression Analysis (LTEA) Assay for Cytochrome P450 (CYP2B6) using HepaRG (AID 2283481). The method in brief:
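CYP2B6 transcript level quantified by qRT-PCR against three housekeeping genes, fitted bidirectionally relative to DMSO. HepaRG cultures received chemicals for 48 h, 8-point half-log series from 100 uM in 0.5% DMSO, duplicate wells, serum-free induction medium.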

Read-out in assay [17]: ABC Transporter (ABCC3), ABCC3 (gene 8714)
Description: LTEA_HepaRG_ABCC3: Life Technologies and Expression Analysis (LTEA) Assay for ABC Transporter (ABCC3) using HepaRG (AID 2283462). The gist of the method:
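Transcript level by TaqMan qRT-PCR, normalised to three housekeeping genes, fitted in both directions relative to vehicle. Chemicals tested in duplicate at eight half-log concentrations up to 100 uM for 48 h on HepaRG cells (0.5% DMSO).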

Activity calls are given as the source filed them. Rule for the calls: active = hit-call score of the fitted dose curve at least 0.9, where 1 is the maximum; inactive = score below 0.9.

What is called AC50 is the concentration giving half of the maximal activity seen.

Apoptosis regulator Bcl-2 (Homo sapiens), sequence (P10415 whole entry, looked up): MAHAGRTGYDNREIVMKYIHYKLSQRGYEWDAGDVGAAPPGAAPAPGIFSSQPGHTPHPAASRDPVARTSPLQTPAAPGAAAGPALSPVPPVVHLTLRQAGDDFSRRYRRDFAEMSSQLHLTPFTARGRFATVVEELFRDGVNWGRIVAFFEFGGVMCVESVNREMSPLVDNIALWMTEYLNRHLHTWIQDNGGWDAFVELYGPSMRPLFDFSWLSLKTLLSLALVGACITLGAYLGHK
Caspase-3 (Homo sapiens), sequence (P42574 whole entry, looked up): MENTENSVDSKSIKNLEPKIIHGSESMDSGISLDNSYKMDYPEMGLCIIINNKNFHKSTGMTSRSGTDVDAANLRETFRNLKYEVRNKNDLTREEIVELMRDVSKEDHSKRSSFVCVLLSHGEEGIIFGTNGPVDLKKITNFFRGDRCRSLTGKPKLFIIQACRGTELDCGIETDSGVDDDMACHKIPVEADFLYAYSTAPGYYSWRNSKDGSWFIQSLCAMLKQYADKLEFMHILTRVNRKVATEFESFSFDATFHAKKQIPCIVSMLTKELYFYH
Broad substrate specificity ATP-binding cassette transporter ABCG2 (Homo sapiens), sequence (Q9UNQ0 whole entry, looked up): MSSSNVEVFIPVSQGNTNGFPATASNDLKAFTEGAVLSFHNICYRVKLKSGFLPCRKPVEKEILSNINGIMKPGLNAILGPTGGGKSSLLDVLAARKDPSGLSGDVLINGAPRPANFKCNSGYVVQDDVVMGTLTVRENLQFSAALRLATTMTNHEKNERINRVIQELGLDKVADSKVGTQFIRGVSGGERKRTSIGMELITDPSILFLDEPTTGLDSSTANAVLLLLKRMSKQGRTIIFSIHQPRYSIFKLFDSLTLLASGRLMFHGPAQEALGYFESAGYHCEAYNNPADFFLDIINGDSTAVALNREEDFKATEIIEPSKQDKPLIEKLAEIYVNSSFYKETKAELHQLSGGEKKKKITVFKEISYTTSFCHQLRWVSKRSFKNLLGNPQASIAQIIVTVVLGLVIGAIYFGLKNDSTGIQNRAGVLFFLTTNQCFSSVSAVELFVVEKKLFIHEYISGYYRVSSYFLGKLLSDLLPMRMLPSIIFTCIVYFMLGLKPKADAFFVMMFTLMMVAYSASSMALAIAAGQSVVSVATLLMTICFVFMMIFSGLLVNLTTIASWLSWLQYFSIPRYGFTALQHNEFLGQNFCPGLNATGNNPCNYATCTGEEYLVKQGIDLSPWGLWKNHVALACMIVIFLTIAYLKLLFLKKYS

For the compound `CCCCOC(=O)c1ccccc1C(=O)O`, the compound was classed as inactive in [1], in assay [2], in [3], in [4], in [5] and in assay [6]. Also, the outcome (in [7]; in assay [8]; in assay [9]; in the assay with BCL2L11 (gene 10018); in [10]; in [11]) was inactive. For the same compound, the compound was classed as inactive (in assay [12]; in the assay with Caspase-3 (Homo sapiens); in [13]; in assay [15]). In addition, the AC50 in assay [14] is 32.8 µM (active); in assay [16], 10.2 µM (active).

With `CCOP(=S)(OCC)Oc1ccc([N+](=O)[O-])cc1`, the call in assay [17], in assay [1], in [2], in [3], in assay [4] and in assay [5] was inactive. The outcome (in assay [6]; in assay [7]; in assay [8]; with BCL2L11 (gene 10018); in [10]; in assay [11]) was inactive. Also, the result (in assay [12]; in the assay with Caspase-3 (Homo sapiens); in [13]) was inactive. Besides, the AC50 is 2.4 µM (active) in assay [9], 15.1 µM (active) in assay [14] and 0.636 µM (active) in assay [16].

Take `CSc1nnc(C(C)(C)C)c(=O)n1N`: the call in assay [17], in assay [1], in [2], in assay [3], in assay [4] and in [5] was inactive. The compound was classed as inactive (in [6]; in assay [7]; in [8]; in assay [9]; with BCL2L11 (gene 10018); in [10]). The call (in assay [11]; in the assay with Caspase-3 (Homo sapiens); in assay [13]; in assay [14]) was inactive. In addition, the concentration at half-maximal activity (AC50) in assay [16] is 14.6 µM (active).

`Cc1cc(C2CC2)nc(Nc2ccccc2)n1`: the outcome in assay [17], in assay [2], in [3], in assay [4], in assay [5] and in assay [6] was inactive. Besides, the compound was called inactive (in assay [7]; in assay [8]; in assay [9]; with BCL2L11 (gene 10018); in assay [10]; in assay [11]). The result (with Caspase-3 (Homo sapiens); in [13]) was inactive. Further, the results for the AC50 in [1], in assay [14] and in assay [16] were 74.6 µM (active), 91.5 µM (active) and 18 µM (active), respectively.

For the compound `CNC(=O)Oc1cccc2c1OC(C)(C)O2`, the result in assay [17], in [1], in [2], in assay [3], in [4] and in [5] was inactive. Moreover, the result (in assay [6]; in assay [7]; in assay [8]; in assay [9]; with BCL2L11 (gene 10018); in [10]) was inactive. The compound was called inactive (in assay [11]; with Caspase-3 (Homo sapiens); in assay [13]; in assay [14]; in [16]).

Turning to `C#CC(C)(C)NC(=O)c1cc(Cl)cc(Cl)c1`, the outcome in assay [17], in assay [1], in assay [3], in assay [4], in [5] and in assay [7] was inactive. For the same compound, the compound was called inactive (in [8]; in the assay with BCL2L11 (gene 10018); in [10]; in assay [11]; in the assay with Caspase-3 (Homo sapiens); in assay [13]). Besides, the compound was called inactive in assay [15]. In addition, the half-maximal activity concentration (AC50) in [2] is 27.3 µM (active); in assay [6], 17.3 µM (active); in [14] it was 50 µM (active); in assay [16], 8.65 µM (active).

The values above are taken from PubChem BioAssay (EPA / NIEHS).
